Source: PubChem BioAssay AID1159580 (chemical genetic matrix, 2015)
“And” between values parts separate entries of the source, which are not always exact repeats. Identical values can stand only once. Hit rate of the full screen: of about 5,500 compounds, about 2,000 (36%) were called active. Not shown: some 18% with an inconclusive outcome. Rule as the data show it: active = normalized growth mostly below about 0.91 (no sharp cut-off); inconclusive = no clear call, values can overlap the other calls; inactive = mostly above about 0.92. This is one part of the list.

Assay: chemical genetic growth profiling, strain panel (AID 1159580);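 also: tested at 20 µM; growth read once vehicle control cultures reached saturation at 30 °C; 1 = growth at the plate median or of vehicle wells; lower values mean less growth of the strain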
Conditions: S. cerevisiae deletion strains, growth OD

Measured: normalized growth

CCC1(CC)C(=O)C=CNC1=O
inactive: locus YAL021C, strain ccr4, hits give low values 0.998 | locus YAL026C, strain drs2, hits give low values 0.996 | locus YAL030W, strain snc1, hits give low values 1 | locus YBL061C, strain skt5, hits give low values 1.01 | locus YBR009C, strain hhf1, hits give low values 1.02 | locus YBR021W, strain FUR4, hits give low values 1.02 | locus YBR023C, strain chs3, hits give low values 0.994 | locus YBR171W, strain sec66, hits give low values 0.985 | locus YBR229C, strain ROT2, hits give low values 1.01 | locus YBR231C, strain swc5, hits give low values 0.997 | locus YBR279W, strain paf1, hits give low values 1 | locus YCL011C, strain gbp2, hits give low values 0.992 | locus YCL016C, strain dcc1, hits give low values 0.998 | locus YCL029C, strain bik1, hits give low values 1.01 | locus YCL061C, strain MRC1, hits give low values 0.999 | locus YCL069W, strain vba3, hits give low values 0.993 | locus YCR088W, strain abp1, hits give low values 0.986 | locus YDL005C, strain med2, hits give low values 0.999 | locus YDL035C, strain GPR1, hits give low values 1.02 | locus YDL040C, strain nat1, hits give low values 0.999 | locus YDL074C, strain BRE1, hits give low values 0.977 | locus YDL101C, strain DUN1, hits give low values 1 | locus YDL134C, strain PPH21, hits give low values 1.03 | locus YDL185W, strain tfp1, hits give low values 1.02 | locus YDL192W, strain arf1, hits give low values 1.01 | locus YDR001C, strain nth1, hits give low values 0.997 | locus YDR069C, strain doa4, hits give low values 1.02 | locus YDR101C, strain arx1, hits give low values 0.988 | locus YDR137W, strain rgp1, hits give low values 1.03 | locus YDR159W, strain sac3, hits give low values 1.02 | locus YDR162C, strain NBP2, hits give low values 1.02 | locus YDR195W, strain ref2 0.985 | locus YDR297W, strain sur2, hits give low values 0.995 | locus YDR318W, strain mcm21, hits give low values 1.01 | locus YDR334W, strain swr1, hits give low values 0.959 | locus YDR335W, strain msn5, hits give low values 0.997 | locus YDR388W, hits give low values 1.01 | locus YDR392W, strain spt3, hits give low values 0.945 | locus YDR502C, strain sam2, hits give low values 0.995 | locus YEL003W, strain gim4, hits give low values 0.994 | locus YEL037C, strain rad23, hits give low values 0.991 | locus YEL061C, strain CIN8 (second series), hits give low values 0.992 | locus YEL061C, strain CIN8, hits give low values 1 | locus YER015W, strain faa2, hits give low values 1 | locus YER016W, strain bim1, hits give low values 0.999 | locus YER110C, hits give low values 1.03 | locus YER111C, strain swi4, hits give low values 1.01 | locus YER155C, strain BEM2 (second series), hits give low values 0.992 | locus YER155C, strain BEM2, hits give low values 1 | locus YER167W, strain BCK2, hits give low values 1.02 | locus YFR010W, strain ubp6, hits give low values 0.985 | locus YGL078C, strain dbp3, hits give low values 1.02 | locus YGL086W, strain mad1, hits give low values 0.99 | locus YGL167C, strain pmr1, hits give low values 1 | locus YGL173C, strain kem1, hits give low values 1.01 | locus YGL227W, strain vid30, hits give low values 1 | locus YGL240W, strain doc1, hits give low values 1.02 | locus YGL248W, strain PDE1, hits give low values 0.987 | locus YGL253W, strain hxk2, hits give low values 0.985 | locus YGR078C, strain PAC10, hits give low values 0.97 | locus YGR135W, strain pre9, hits give low values 1.05 | locus YGR252W, strain gcn5, hits give low values 0.996 | locus YHR013C, strain ard1, hits give low values 1.03 | locus YHR027C, strain rpn1, hits give low values 0.982 | locus YHR030C, strain SLT2, hits give low values 1.01 and 1 | locus YHR079C, strain IRE1 (second series), hits give low values 1.01 | locus YHR079C, strain IRE1, hits give low values 1.01 | locus YHR094C, strain hxt1, hits give low values 1.02 | locus YHR129C, strain ARP1, hits give low values 1.01 | locus YHR142W, strain chs7, hits give low values 0.964 | locus YHR200W, strain rpn10, hits give low values 1.01 | locus YIL066C, strain RNR3, hits give low values 0.996 | locus YIL073C, strain SPO22, hits give low values 1.07 | locus YIL125W, strain kgd1, hits give low values 0.999 | locus YIR030C, strain dcg1, hits give low values 1.01 | locus YJL092W, strain hpr5, hits give low values 0.992 | locus YJL095W, strain BCK1 (second series), hits give low values 0.996 | locus YJL095W, strain BCK1, hits give low values 0.976 and 1.01 | locus YJL115W, strain asf1, hits give low values 0.973 | locus YJL129C, strain trk1, hits give low values 0.993 | locus YJL134W, strain LCB3, hits give low values 1 | locus YJL154C, strain vps35, hits give low values 0.983 | locus YJL164C, strain tpk1, hits give low values 1.01 | locus YJL166W, strain qcr8, hits give low values 1 | locus YJL168C, strain set2, hits give low values 1 | locus YJL187C, strain SWE1 (second series), hits give low values 0.982 | locus YJL187C, strain SWE1, hits give low values 1.01 | locus YJR043C, strain POL32, hits give low values 0.994
